Test results from PubChem BioAssay AID1159580 (chemical genetic matrix, 2015).
Hit rate of the full screen: of about 5,500 compounds, about 2,000 (36%) were called active. Inconclusive results (about 18%) are left out. Cut-off read from the data, not from the text of the source: active = normalized growth mostly below about 0.91 (no sharp cut-off); inconclusive = no clear call, values can overlap the other calls; inactive = mostly above about 0.92. The list shows a part of the results.

Experiment: chemical genetic growth profiling, strain panel (AID 1159580);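 note: tested at 20 µM; growth read once vehicle control cultures reached saturation at 30 °C; 1 = growth at the plate median or of vehicle wells; lower values mean less growth of the strain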
Settings: S. cerevisiae deletion strains, growth OD
[1] = locus YAL021C, strain ccr4, active compounds read low
[2] = locus YAL026C, strain drs2, active compounds read low
[3] = locus YAL030W, strain snc1, active compounds read low
[4] = locus YBL061C, strain skt5, active compounds read low
[5] = locus YBR009C, strain hhf1, active compounds read low
[6] = locus YBR023C, strain chs3, active compounds read low
[7] = locus YBR171W, strain sec66, active compounds read low
[8] = locus YBR231C, strain swc5, active compounds read low
[9] = locus YBR279W, strain paf1, active compounds read low
[10] = locus YCL011C, strain gbp2, active compounds read low
[11] = locus YCL016C, strain dcc1, active compounds read low
[12] = locus YCL069W, strain vba3, active compounds read low
[13] = locus YCR088W, strain abp1, active compounds read low
[14] = locus YDL005C, strain med2, active compounds read low
[15] = locus YDL040C, strain nat1, active compounds read low
[16] = locus YDR001C, strain nth1, active compounds read low
[17] = locus YDR069C, strain doa4, active compounds read low
[18] = locus YDR137W, strain rgp1, active compounds read low
[19] = locus YDR159W, strain sac3, active compounds read low
[20] = locus YDR297W, strain sur2, active compounds read low
[21] = locus YDR334W, strain swr1, active compounds read low
[22] = locus YDR335W, strain msn5, active compounds read low
[23] = locus YDR392W, strain spt3, active compounds read low
[24] = locus YEL003W, strain gim4, active compounds read low
[25] = locus YEL037C, strain rad23, active compounds read low
[26] = locus YEL061C, strain CIN8 (second series), active compounds read low
[27] = locus YER015W, strain faa2, active compounds read low
[28] = locus YER016W, strain bim1, active compounds read low
[29] = locus YER111C, strain swi4, active compounds read low
[30] = locus YER155C, strain BEM2 (second series), active compounds read low
[31] = locus YFR010W, strain ubp6, active compounds read low
[32] = locus YGL167C, strain pmr1, active compounds read low
[33] = locus YGL173C, strain kem1, active compounds read low
[34] = locus YGL227W, strain vid30, active compounds read low
[35] = locus YGL240W, strain doc1, active compounds read low
[36] = locus YGL253W, strain hxk2, active compounds read low
[37] = locus YHR013C, strain ard1, active compounds read low
[38] = locus YHR027C, strain rpn1, active compounds read low
[39] = locus YHR030C, strain SLT2, active compounds read low
[40] = locus YHR079C, strain IRE1, active compounds read low
[41] = locus YHR142W, strain chs7, active compounds read low
[42] = locus YJL092W, strain hpr5, active compounds read low
[43] = locus YJL095W, strain BCK1 (second series), active compounds read low
[44] = locus YJL095W, strain BCK1, active compounds read low
[45] = locus YJL115W, strain asf1, active compounds read low
[46] = locus YJL129C, strain trk1, active compounds read low
[47] = locus YJL154C, strain vps35, active compounds read low
[48] = locus YJL164C, strain tpk1, active compounds read low
[49] = locus YJL166W, strain qcr8, active compounds read low
[50] = locus YJR066W, strain TOR1, active compounds read low
[51] = locus YKL160W, strain elf1, active compounds read low
[52] = locus YKR026C, strain gcn3, active compounds read low
[53] = locus YKR091W, strain srl3, active compounds read low
[54] = locus YLL001W, strain dnm1, active compounds read low
[55] = locus YLL026W, active compounds read low
[56] = locus YLL041C, strain sdh2, active compounds read low
[57] = locus YLR027C, strain aat2, active compounds read low
[58] = locus YLR113W, strain HOG1, active compounds read low
[59] = locus YLR221C, strain rsa3, active compounds read low
[60] = locus YLR258W, strain gsy2, active compounds read low
[61] = locus YLR262C, strain YPT6 (second series), active compounds read low
[62] = locus YLR320W, strain mms22, active compounds read low
[63] = locus YLR342W, strain FKS1, active compounds read low
[64] = locus YLR357W, strain rsc2, active compounds read low
[65] = locus YLR370C, strain arc18, active compounds read low
[66] = locus YLR384C, strain iki3, active compounds read low
[67] = locus YML120C, strain ndi1, active compounds read low
[68] = locus YMR058W, strain fet3, active compounds read low
[69] = locus YMR125W, strain sto1, active compounds read low
[70] = locus YMR129W, active compounds read low
[71] = locus YMR205C, strain PFK2, active compounds read low
[72] = locus YMR231W, strain pep5, active compounds read low
[73] = locus YNL071W, strain lat1, active compounds read low
[74] = locus YNL183C, strain NPR1, active compounds read low
[75] = locus YNL209W, strain ssb2, active compounds read low
[76] = locus YNL248C, strain rpa49, active compounds read low
[77] = locus YNL322C, strain KRE1 (second series), active compounds read low
[78] = locus YNR049C, strain mso1, active compounds read low
[79] = locus YOR001W, strain rrp6, active compounds read low
[80] = locus YOR070C, strain gyp1, active compounds read low
[81] = locus YOR080W, strain dia2, active compounds read low
[82] = locus YOR083W, strain WHI5, active compounds read low
[83] = locus YOR106W, strain vam3, active compounds read low
[84] = locus YOR231W, strain MKK1, active compounds read low
[85] = locus YOR265W, strain rbl2, active compounds read low
[86] = locus YOR270C, strain vph1, active compounds read low
[87] = locus YOR290C, strain snf2, active compounds read low
[88] = locus YPL051W, strain arl3, active compounds read low
[89] = locus YPL078C, strain atp4, active compounds read low
[90] = locus YPL106C, strain sse1, active compounds read low
[91] = locus YPL240C, strain hsp82, active compounds read low
[92] = locus YPL256C, strain CLN2, active compounds read low

Measured: normalized growth

CNS(=O)(=O)Cc1ccc2[nH]cc(CCN(C)C)c2c1
inactive: [1] 0.999 | [2] 1.02 | [3] 1.02 | [4] 1.03 | [5] 1.03 | [6] 1.03 | [7] 1.04 | [8] 1.03 | [9] 1.02 | [10] 1.02 | [11] 1.02 | [12] 1.03 | [13] 1.03 | [14] 1.04 | [15] 1.02 | [16] 1.04 | [17] 1.02 | [18] 1.04 | [19] 1.03 | locus YDR195W, strain ref2 1 | [20] 1.02 | [21] 1.02 | [22] 1.02 | [23] 1.01 | [24] 1.02 | [25] 1.03 | [26] 1.03 | [27] 1.02 | [28] 1.02 | [29] 1.02 | [30] 1 | [31] 1.03 | [32] 1.03 | [33] 1.05 | [34] 1.03 | [35] 1.02 | [36] 1.02 | [37] 1.07 | [38] 1.04 | [39] 1.07 | [40] 1.05 | [41] 1.04 | [42] 1.03 | [43] 1.02 | [44] 1.01 | [45] 1.03 | [46] 1.07 | [47] 1.03 | [48] 1.02 | [49] 1.02 | locus YJL187C, strain SWE1, active compounds read low 1.03 | [50] 0.977 | [51] 1.02 | [52] 1.03 | [53] 1.01 | [54] 1.02 | [55] 1.01 | [56] 1.02 | [57] 1.01 | [58] 0.935 | [59] 1.02 | [60] 1.03 | [61] 1.04 | [62] 1.04 | [63] 1.02 | [64] 1.02 | [65] 1.01 | [66] 1.03 | [67] 1.02 | [68] 1.04 | [69] 1.02 | [70] 1.01 | [71] 1.05 | [72] 1.03 | [73] 1.03 | [74] 0.97 | [75] 1.02 | [76] 1.06 | [77] 1.02 | [78] 1.02 | [79] 1.03 | [80] 1.03 | [81] 1.03 | [82] 1.01 | [83] 1.05 | [84] 1.03 | [85] 1.01 | [86] 1.1 | [87] 1.02 | [88] 1.02 | [89] 1.02 | [90] 1.03 | [91] 1.02 | [92] 1.06

CN(C)CCc1c[nH]c2ccc(C[C@H]3COC(=O)N3)cc12
inactive: [1] 1.02 | [2] 1.01 | [3] 1.01 | [4] 1.01 | [5] 1.01 | [6] 1.01 | [7] 1.02 | [8] 0.993 | [9] 1.01 | [10] 1.01 | [11] 1 | locus YCL061C, strain MRC1, active compounds read low 1.01 | [12] 1.01 | [13] 1.01 | [14] 1.01 | [15] 1.01 | [16] 1.01 | [17] 1.02 | [18] 0.993 | [19] 1.04 | locus YDR195W, strain ref2 0.978 | [20] 1.01 | [21] 1.02 | [22] 1.01 | [23] 1.03 | [24] 1 | [25] 1.01 | [26] 1.01 | [27] 1.01 | [28] 1.01 | [29] 1.02 | [30] 1.06 | [31] 1.02 | [32] 1.01 | [33] 1 | [34] 1.01 | [35] 1.01 | [36] 0.998 | [37] 1 | [38] 1.01 | [39] 1.02 | [40] 0.986 | [41] 0.992 | [42] 1.01 | [43] 1.01 | [44] 1 | [45] 1.01 | [46] 0.988 | [47] 1.01 | [48] 1.02 | [49] 1.01 | [50] 0.966 | [51] 1 | [52] 0.992 | [53] 0.997 | [54] 1.01 | [55] 1.01 | [56] 1.01 | [57] 1.01 | [58] 0.972 | [59] 1.02 | [60] 1.01 | [61] 1.01 | [62] 1.01 | [63] 1.01 | [64] 0.973 | [65] 1.01 | [66] 1 | [67] 1.02 | [68] 1.01 | [69] 1.01 | [70] 1.01 | [71] 0.998 | [72] 1 | [73] 1.01 | [74] 0.978 | [75] 1.01 | [76] 1 | [77] 1.01 | [78] 1.01 | [79] 0.998 | [80] 1.01 | [81] 1 | [82] 1 | [83] 1 | [84] 0.999 | [85] 1.01 | [86] 0.991 | [87] 1.01 | [88] 1.01 | [89] 1 | [90] 1.04 | [91] 1.01 | [92] 1.02
